Screening data (PubChem BioAssay)
AmpC detergent = blocks E. coli AmpC beta-lactamase in detergent assay. P00811. AmpC hydrolysis of nitrocefin, absorbance 480 nm, 0.01% Triton. Potency, µM (doses to about 114 µM), inactives show at the highest dose activity change, negative = inhibition, most hits filed as inhibitors. hit rate 0.041% among 370,000. AID 485294;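 note: 0% = no-compound wells and -100% = no-enzyme wells; nearly all actives have a fitted effect of over 25% in size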
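AmpC (5.3 nM in the dispensed reagent) in 20 mM phosphate pH 7.0 with 0.01% (detergent screen) or 0.0001% Triton X-100 was preincubated with compounds for 15 min at room temperature. Nitrocefin was then added from an 800 uM solution, and hydrolysis was followed at 480 nm.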
FBPA Giardia inh = Giardia lamblia aldolase inhibition | A8B2U2 | purified Giardia FBPA | Potency, µM (titrated, usually from 59.6 µM), without a hit: top-dose activity, negative = inhibition, hits mostly inhibitors | hit rate 0.71% among 290,000 | AID 2451; note: nearly all actives have a fitted effect of over 55% in size
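40 nM FBPA preincubated 10 min at RT with compound (up to 57.5 uM final), then substrate plus GAPDH/TPI/NAD/arsenate coupling and diaphorase/resazurin added. Fluorescence read after 20 min at RT, 525/598 nm.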
LmPK inhibitor = inhibitors of Leishmania mexicana pyruvate kinase; Q27686; Potency, µM (series often up to 57.5 µM), without a hit: at the highest dose activity change, negative = inhibition, most hits filed as inhibitors; AID 1721; hit rate 0.37% among 290,000; purified LmPK, Kinase-Glo ATP luminescence, 1 h
Target sequence (Q27686 whole entry, looked up): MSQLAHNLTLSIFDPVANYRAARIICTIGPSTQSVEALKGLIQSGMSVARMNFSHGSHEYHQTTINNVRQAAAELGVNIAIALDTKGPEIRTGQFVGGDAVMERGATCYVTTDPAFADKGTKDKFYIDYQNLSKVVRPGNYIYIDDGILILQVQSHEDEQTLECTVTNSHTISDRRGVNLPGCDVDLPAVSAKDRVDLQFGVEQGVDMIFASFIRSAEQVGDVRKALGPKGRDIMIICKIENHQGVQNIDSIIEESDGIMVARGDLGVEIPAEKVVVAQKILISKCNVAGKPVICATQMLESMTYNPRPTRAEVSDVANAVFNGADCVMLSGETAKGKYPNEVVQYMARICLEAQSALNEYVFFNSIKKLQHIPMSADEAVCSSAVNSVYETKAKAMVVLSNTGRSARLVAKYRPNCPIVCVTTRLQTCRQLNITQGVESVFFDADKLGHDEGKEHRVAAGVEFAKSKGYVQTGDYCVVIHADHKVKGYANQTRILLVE
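Purified LmPK (0.1 nM) converted ADP (0.1 mM) to ATP with PEP (0.5 mM) in imidazole buffer pH 7.2 with KCl and MgCl2, 1 h at room temperature. ATP was read by Kinase-Glo luminescence; data normalized to uninhibited and no-enzyme controls.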
TbPYK inhibitor = blocks Trypanosoma brucei pyruvate kinase; Q57TT1; TbPYK enzyme, Kinase-Glo Plus ATP luminescence, 45 min; Potency, µM (titrated, usually from 76.8 µM), for the others: at the top dose activity, negative = inhibition, usual class: inhibitors; hit rate 0.12% among 410,000; note: nearly all actives have a fitted effect of over 50% in size
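T. brucei PYK with substrate was exposed to pin-transferred compounds across a concentration series, then started with 130 uM ADP (final). After 45 min at room temperature, Kinase-Glo Plus luminescence was read, normalized and curve-fitted.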
RE007 growth inh = less growth of the S. pombe RE007 Vpr strain | S. pombe RE007 Vpr strain, BacTiter-Glo ATP luminescence, 24 h | Potency, µM (highest dose often 92.2 µM), inactives show at the highest dose activity change, negative = less growth, actives largely listed as inhibitors | hit rate 0.21% among 360,000 | AID 651644; active = well fitted falling curve with a large enough effect; inconclusive = small, poorly fitted or top-dose-only effect; inactive = no such curve, though single readings can be large or run the other way; note: nearly all actives have a fitted effect of over 50% in size
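Fission yeast RE007 carrying one integrated HIV-1 vpr copy, seeded at OD 0.01 in PMG+AL medium with 23 nL pinned compound. Grown 24 h at 30 degrees; viability read by BacTiter-Glo luminescence after 5 min.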
AmpC inh no detg = AmpC beta-lactamase inhibition without detergent | P00811 | AmpC nitrocefin hydrolysis, absorbance 480 nm, 0.0001% Triton | Potency, µM (doses to about 57.1 µM), without a hit: at the top dose activity change, negative = inhibition, hits mostly inhibitors | hit rate 0.52% among 330,000;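 note: plate controls were no compound for no effect and no enzyme for full effect; nearly all actives have a fitted effect of over 20% in size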
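AmpC (5.3 nM in the dispensed reagent) in 20 mM phosphate pH 7.0 with 0.01% (detergent screen) or 0.0001% Triton X-100 was preincubated with compounds for 15 min at room temperature. Nitrocefin was then added from an 800 uM solution, and hydrolysis was followed at 480 nm.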
The depositor's hits bear a star; ? = inconclusive; / = no result shown; ! = repeats disagree; [ ] = dose if it differs, or a comment. In the library only some 1.4% were active in any assay of this set; here they are far more common. Unless noted, calls come from the whole dose curve; as a rule, active = well fitted curve in the direction sought with a large enough effect; inconclusive = small, poorly fitted or top-dose-only effect, or another doubt; inactive = no such curve, though single readings can be large; an effect the other way counts as inactive or inconclusive. Unless noted, % is set by controls: 0 for no effect and ±100 for the full control effect; potency is the fitted concentration of half-maximal effect.

SMILES	AmpC detergent	FBPA Giardia inh	LmPK inhibitor	TbPYK inhibitor	RE007 growth inh	AmpC inh no detg
Oc1ccc(/C=N/Nc2nccnc2Cl)cc1	-10.1%	-19.0%	5.01µM*	?	?	-15.1%
C/C(=N\NC(=S)NCc1ccccc1)c1ccc2ccccc2c1	-1.4%	6.1%	1.8%	3.8%	-3.7%	25.1µM*
O=C(CCNc1ccc(F)cc1)c1ccco1	5.2%	-19.1%	-5.5%	4.8%	6.31µM*	-10.8%
CC(C)Cc1cc(C(=O)N2CCN(c3ccc(F)cc3)CC2)no1	3.5%	-1.0%	3.4%	-2.5%	-2.5%	0.316µM*
Cc1ccc(C)c(N(CC(=O)N/N=C/c2ccc(-c3ccc([N+](=O)[O-])cc3)o2)S(=O)(=O)c2ccccc2)c1	-0.5%	5.1%	0.4%	3.3%	7.5%	-22.5%
Cc1ccccc1N=Nc1c(O)[nH]c2ccccc12	/	/	/	-22.9%	-2.2%	/
c1cnc2cc3c(cc2n1)[C@@H]1CNC[C@@H]3C1	/	/	/	-3.4%	/	/
C/C(=N/NC(=O)c1cc2ccccc2cc1O)c1ccco1	-0.8%	/	-25.1%	-10.5%	-10.0%	25.1µM*
CCOC(=O)CC(NC(=O)CCc1c(C)nc2c(c1C)c(=O)n(C)c(=O)n2C)c1ccc(OCC)c(OC)c1 (stereo not drawn)	12.5%	/	/	1.3%	/	/
COc1cccc(CNS(=O)(=O)c2ccc3c(c2)C(C(C)C)C(=O)N3)c1 (stereo not drawn)	-4.0%	/	/	4.3%	/	/
COCc1n[nH]c(=S)n1-c1cccc2ccccc12	-2.9%	-29.3%	?	?	-1.0%	-13.6%
COc1ccc(NS(=O)(=O)c2ccc3[nH]c4c(c3c2)CCCC4)cc1OC	-1.7%	/	/	-7.2%	/	/
Cc1nn(-c2ccc(F)cc2)c2nc(N)c(C#N)c(-c3ccc(O)c(O)c3)c12	1.9%	-25.8%	-2.9%	-9.0%	9.2%	14.1µM*
Cc1ccc(N2C(=O)C3C4C=CC(CNC(=S)Nc5ccc(Cl)cc5)(O4)C3C2=O)cc1 (stereo not drawn)	-0.2%	-0.1%	2.6%	-19.1%	22.4µM*	-38.9%
Cc1ccc(-n2cccc2/C=C2\C(=N)N3N=C(C(C)C)SC3=NC2=O)cc1	?	0.5%	4.5%	0.6%	3.8%	15.8µM*
Cn1cnc2nc[nH]c2c1=S	/	/	/	-12.5%	8.1%	/
OCC(O)COc1ccc(Cl)cc1 (stereo not drawn)	/	/	/	0.0%	/	/
CCN1CCN(C(=O)N[C@H](C(=O)N[C@@H]2C(=O)N3[C@@H](C(=O)O)C(C)(C)S[C@@H]23)c2ccccc2)C(=O)C1=O	/	/	/	8.1%	/	/
CC(C)Nc1nnc(SCC(=O)Nc2ccc3c(c2)C(=O)c2ccccc2C3=O)s1	2.5%	-6.3%	-1.5%	0.8%	11.7%	10µM*
O=C(CC(c1cccs1)N1Cc2ccccc2C1=O)Nc1ccccc1 (stereo not drawn)	-0.5%	/	/	-2.0%	/	/
N/C(=N\OC(=O)c1ccc(Cl)cc1)c1nonc1N	5.1%	-2.2%	12.6µM*	-17.9%	-20.8%	-29.3%
CC1CCN(S(=O)(=O)c2cc(C(=O)Nc3ccc(Br)cc3F)n(C)c2)CC1	?	/	/	-3.3%	/	/
CCn1c(=O)cc(OCC(=O)N2CCN(c3ccc(C)cc3)C(C)C2)c2ccccc21 (stereo not drawn)	18.7%	/	/	-8.8%	/	/
CC[C@H](OC(C)=O)C(C[C@H](C)NC)(c1ccccc1)c1ccccc1	/	/	/	-4.6%[157 µM]	/	/
CCOc1ccc(OCC)c(NC(=O)Nc2ccc3c(c2)N(C)C(=O)CS3)c1	?	-9.1%	5.7%	-8.9%	-0.1%	1.12µM*
SMILES	AmpC detergent	FBPA Giardia inh	LmPK inhibitor	TbPYK inhibitor	RE007 growth inh	AmpC inh no detg
O=C(CNC(=O)/C(=C/c1ccccc1)NC(=O)c1ccc(Br)cc1)OCc1ccccc1	-1.8%	3.4%	-0.1%	2.8%	-6.3%	3.55µM*
CCCCc1ccc(NC(=O)CSCc2cc(=O)[nH][nH]2)cc1	-0.7%	-0.2%	-0.9%	-0.3%	21.1%	17.8µM*
COc1ccccc1C(=O)O/N=C(\N)c1ccccn1	-0.5%	-16.0%	?	-14.0%	-23.8%	-4.2%
COc1cccc(NC(=O)C2CC(=O)n3cnnc3S2)c1 (stereo not drawn)	-3.3%	?	4.8%	-7.9%	35.5µM*	-7.0%
Cc1cc(C)nc(N/N=C/c2sccc2C)n1	-5.5%	-17.4%	?	-19.7%	-4.3%	4.4%[2.29 µM]
Cc1cc(-c2n[nH]c(=S)n2/N=C/c2cc([N+](=O)[O-])ccc2Cl)n[nH]1	?	-17.9%	15.2%	3.98µM*	11.4%	-27.2%
CCn1c(=NC(=O)c2ccco2)sc2cccc(F)c21	?	-17.7%	1.6%	-2.0%	-22.4%	3.55µM*
CCCC[C@@H]1CNC(=S)N1CCC12CC3CC(CC(C3)C1)C2	-0.5%	5.5%	2.4%	-16.0%	9.6%	-19.4%
CCCc1cc(=O)[nH]c2nnc(SCC)n12	0.3%	/	/	-26.9%	/	/
Cc1ccc(C(=O)Nc2cc3ccccc3oc2=O)cc1	1.6%	-0.1%	12.6µM*	?	13.2%	-10.0%
CN(C)CC(C(=O)c1ccccc1)c1ccccc1 (stereo not drawn)	?	-11.8%	0.3%	-5.9%	39.8µM*	-21.5%
Fc1ccc(/C=N/Nc2nccnc2Cl)cc1	1.3%	?	?	?	-27.1%	1.3%
CCn1cc(C(=O)O)c(=O)c2cnc(N3CCN(C(=S)NC(=O)c4ccc(Cl)cc4)CC3)nc21	0.7%	-1.2%	14.1µM*	-6.7%	-3.8%	-2.5%
COC1=C(OC)C(=O)C(Sc2ccc3ccccc3c2)=CC1=O	/	/	/	1.78µM*	7.08µM*	/
Cc1nc(C)c(/C(O)=C/c2nc3ccc([N+](=O)[O-])cc3oc2=O)o1	9.7%	12.6µM*	-2.7%	/	/	-18.7%
CCC(=O)NC(=S)NNC(=O)c1ccc(OC)cc1	56.2µM*	-6.9%	-2.8%	1.6%	-11.7%	-44.5%
Cc1ccc(NS(=O)(=O)c2cc(C(=O)NCc3cccnc3)ccc2C)cc1	4.2%	/	-1.7%	7.2%	-3.7%	-37.1%
Cc1ccc(C(=O)O/N=C(\N)c2ccccn2)c(C)c1	2.1%	/	6.31µM*	?	35.5µM*	-2.1%
